Results: PubChem BioAssay AID1239 (SRMLSC, 2008)
The campaign covered roughly 190,000 compounds. About 3,100 (1.6%) were called active. What follows is part of a selection rich in actives, with near analogues and random picks from the rest. Values without a mark were called inactive. Rule as the data show it: active = fold change above about 3.3; inconclusive = no clear call, values can overlap the other calls; inactive = below that.

test: NF-kB upregulation, human neuronal cells – cell-based, HTS, primary screen (AID 1239); conditions: NF-kB reporter expression, at 12.5 µM, hits give high values

Going from `CCn1c(SCC(=O)N(C)C2CCS(=O)(=O)C2)nnc1-c1cccs1` (stereo unspecified) to `CC(=O)C1(C)N(O)C(C)(C)C(c2cccs2)=[N+]1[O-]` (stereo unspecified), the fold change falls from 1.03 to 0.95.

First: CC(=O)c1ccc(N2CCN(CC(=O)Nc3ccccc3N3CCOCC3)CC2)cc1
Second: COc1ccc(NC(C)=O)cc1NC(=O)CN1CCN(c2ccccn2)CC1
The fold change of the first is lower: 1 for the first, 1.04 for the second.

Going from `CC1(C)CN(c2ccc(-c3ccnc4ncnn34)cc2)C1=O` to `CCCCCC(=O)Nc1ccc(-c2cn3cccnc3n2)cc1`, the fold change falls from 1.23 to 0.94.

Going from `COc1ccc(N2CCN(C(=S)Nc3ccc(S(N)(=O)=O)cc3)CC2)cc1` to `COc1ccc(C(=O)NC2CCN(C(=S)NCCc3ccccc3)CC2)cc1`, the fold change rises from 0.85 to 0.91.

Going from `CCn1cc(CN2CCCC(CNS(=O)(=O)Cc3ccccc3)C2)cn1` (stereo unspecified) to `O=C(CCc1ccccc1)Nc1ccc(NC(=O)C2CCCCC2)nc1`, the fold change rises from 0.89 to 1.04.

Compared with `CCCCCCCCC(=O)NCCOc1ccccc1`, `CCCCOc1ccc(C(=O)NCc2ccncc2)cc1` is higher in fold change: 1.12 for the first, 1.15 for the second.

Compared with `CCOc1ncccc1C(=O)OCC(=O)NC1CC1`, `O=C(COC(=O)CNC(=O)c1ccccc1F)NCC(F)(F)F` is lower in fold change: 1.17 for the first, 1.05 for the second.

First: CN1CCN(CC(=O)Nc2cccc([N+](=O)[O-])c2)CC1
Second: O=C(Nc1cccc([N+](=O)[O-])c1)Nc1ccc(Cl)cn1
The fold change of the first is higher: 1.37 for the first, 0.9 for the second.

Going from `COc1cc2c(cc1OC)CN(C(=O)c1cc(=O)c3ccccc3o1)CC2` to `COc1cc2c(cc1OC)CN(C(=O)c1ccc(S(=O)(=O)N3CCCCCC3)cc1)CC2`, the fold change rises from 0.82 to 0.87.

First: O=Cc1ccc(Oc2cccc(C(F)(F)F)c2)nc1
Second: O=C(/C=C/c1ccc(Cl)cc1)Nc1ccc(Br)cn1
The fold change of the first is higher: 1.2 for the first, 1.07 for the second.

Compared with `O=C(CSc1cccc[n+]1[O-])c1ccc(Cl)cc1`, `Cc1nc(-c2ccc(Cl)cc2)sc1C(=O)CBr` is higher in fold change: 1.21 for the first, 1.42 for the second.

First: NC(=O)COC(=O)/C=C/c1ccc2ccccc2n1
Second: COc1cccc(/C=C/c2ccc3ccccc3n2)c1OC(C)=O
The fold change of the first is lower: 0.97 for the first, 3.13 for the second.

First: CCOC(=O)c1c(N)nn(C(=O)c2ccccc2)c1-c1ccccc1
Second: O=C(NCc1cccnc1)c1cccc(-c2cc3ccccc3oc2=O)c1
The fold change of the first is higher: 1.07 for the first, 0.93 for the second.

Going from `C=CCN1C2CCCC1CC(NC(=S)Nc1cccc(OC)c1)C2` (stereo unspecified) to `CCn1nc(C)cc1C(=O)N1CCCC(C(=O)c2cccc(OC)c2)C1` (stereo unspecified), the fold change rises from 1.07 to 1.1.

Compared with `CC(CNC(=O)c1ccc(N)cc1)NC(=O)c1ccc(N)cc1` (stereo unspecified), `O=C(NCCc1ccccc1)c1ccc(NC2=NC3CS(=O)(=O)CC3S2)cc1` (stereo unspecified) is lower in fold change: 1.46 for the first, 1.1 for the second.

Going from `COc1cc(-c2nc(-c3ccncc3)no2)cc(OC)c1OC` to `CCOc1nc(-c2ccc(OC)cc2)ccc1-c1noc(-c2cc(OC)c(OC)c(OC)c2)n1`, the fold change rises from 0.54 to 1.01.

Going from `COc1ccc(OC)c(S(=O)(=O)NCCC(C)C)c1` to `COc1ccc(OC)c(NC(=O)CN2CCN(C(=O)c3ccco3)CC2)c1`, the fold change falls from 1.13 to 1.07.

Compared with `O=c1oc2ccccc2cc1-c1cn(-c2ccccc2)c(=S)[nH]1`, `O=C(O)CSc1nnc(-c2ccc3c(c2)OCO3)n1-c1ccccc1` is higher in fold change: 0.83 for the first, 1.41 for the second.

Compared with `O=C(/C=C/c1ccc2c(c1)OCO2)NCc1cn2cc(Cl)ccc2n1`, `NC(=O)Cc1nc2scc(-c3ccc(Cl)cc3)c2c(=O)[nH]1` is lower in fold change: 1.09 for the first, 0.99 for the second.

First: COc1ccc(N(C)S(=O)(=O)c2cccc3nsnc23)cc1
Second: Cc1ccc(S(=O)(=O)Nc2nc3ccccc3s2)cc1[N+](=O)[O-]
The fold change of the first is lower: 1.25 for the first, 1.51 for the second.

Going from `O=C(c1ccc(N2CCOCC2)c([N+](=O)[O-])c1)N1CCN(S(=O)(=O)c2cccs2)CC1` to `O=S(=O)(c1cccs1)N1CCc2ccccc2C1`, the fold change falls from 1.15 to 1.07.

Going from `C=CCn1c(CCNC(=O)c2ccccc2F)nnc1SCC(=O)Nc1ccc(OC)cc1` to `N#CCC(=O)N/N=C/c1ccc(SCC(=O)Nc2ccccc2)o1`, the fold change rises from 1.12 to 1.28.

Compared with `CCCC1(C(=O)OC)NC(c2ccco2)C2C(=O)N(C)C(=O)C21` (stereo unspecified), `COC(=O)c1nc2ccccc2s1` is lower in fold change: 1 for the first, 0.91 for the second.

Going from `COc1ccc(/C=C2\CCc3ccccc3C2=O)c(OC)c1OC` to `COc1ccc(S(=O)(=O)N2CCOCC2)cc1NC(=O)CSc1ncnc2ccccc12`, the fold change falls from 1.7 to 1.56.

First: Cc1ccc(N2CCN(C3=NC(=O)/C(=C\c4cccs4)S3)CC2)cc1
Second: CCC1C/C(=C/c2cccs2)C(=O)/C(=C/c2cccs2)C1 (stereo unspecified)
The fold change of the first is higher: 1.27 for the first, 1.07 for the second.

Compared with `COc1ccc(CN2CCN(Cc3cn(C)nc3-c3ccccc3)CC2CCO)c(C)c1C` (stereo unspecified), `COCC1CCCN(Cc2nc(-c3ccc4c(c3)OCO4)no2)C1` (stereo unspecified) is higher in fold change: 1.01 for the first, 1.62 for the second.

Compared with `CCc1ccc(NC(=O)Cn2nc(C)c([N+](=O)[O-])c2C)cc1`, `NC(=O)Cn1nc([N+](=O)[O-])nc1Oc1ccc(Br)cc1` is lower in fold change: 1.28 for the first, 0.99 for the second.

Compared with `O=c1[nH]c(CN2CCOCC2)nc2cc(Cl)ccc12`, `Nc1nc(NCCCN2CCOCC2)nc(Nc2ccccc2)c1[N+](=O)[O-]` is lower in fold change: 1.04 for the first, 0.82 for the second.

First: CCN1C(=O)/C(=c2\s/c(=C3\Sc4ccccc4N3C)c(=O)n2C)N(C)C1=S
Second: Cc1c(C(=O)Nc2ccccc2)sc2nc3n(c(=O)c12)CCCCC3
The fold change of the first is lower: 1.16 for the first, 1.58 for the second.

Going from `CN(C)CCCN1C(=O)CSC1c1ccc([N+](=O)[O-])cc1` (stereo unspecified) to `CC(C)C(=O)Nc1cccc(NC(=O)c2ccc([N+](=O)[O-])cc2Cl)c1`, the fold change rises from 1.03 to 1.13.

First: CN(c1ccccc1)c1ccc(/C=c2\s/c(=C(/C#N)C(=O)C(C)(C)C)n(Cc3ccco3)c2=O)cc1
Second: O=C(c1ccc2c(c1)N(Cc1ccc(F)cc1)C(=O)c1ccccc1S2(=O)=O)N1CCN(c2ccccn2)CC1
The fold change of the first is higher: 1.52 for the first, 0.68 for the second.

First: Cc1csc(=Nc2ccccc2)n1CCO
Second: O=C(O)CSCc1nc2ccccc2s1
The fold change of the first is higher: 1.05 for the first, 0.98 for the second.

Going from `Cc1nnc(SC(C(=O)Nc2cc(Cl)cc(Cl)c2)c2ccccc2)[nH]c1=O` (stereo unspecified) to `CSCCC(Nc1nc2ccccc2s1)C(=O)O` (stereo unspecified), the fold change rises from 1.02 to 1.16.

First: O=C(Nc1ccc(Br)c2cccnc12)c1ccc(Cn2cc([N+](=O)[O-])cn2)o1
Second: O=C(NCc1cccnc1)c1nc(-c2cccs2)no1
The fold change of the first is lower: 1.07 for the first, 1.23 for the second.

Going from `C/C(=N/O)c1ccc(N2C(=O)C3C4C=CC(C3C2=O)C2C3C(=O)N(c5ccc(/C(C)=N/O)cc5)C(=O)C3C42)cc1` (stereo unspecified) to `CCCCCc1ccc(-c2ccc(OCC)cc2)nc1`, the fold change rises from 1.33 to 1.81.

Going from `O=C(O)C1C2CC2CN1C(=O)c1ccc(Cl)cc1Cl` (stereo unspecified) to `O=C(CN1CCOCC1)Nc1ccc(NC(=O)CN2CCOCC2)c(Cl)c1`, the fold change rises from 0.99 to 1.01.

Compared with `O=C(CN1CCCCC1)Nc1ccccc1Cl`, `Cc1cccc2c(=O)n3c(nc12)CCCCC3` is lower in fold change: 1.2 for the first, 1.11 for the second.

Compared with `CCn1c(CSCc2c(Cl)cccc2Cl)n[nH]c1=S`, `CCOc1cccc(/C=N/N2C(=O)CSC2=S)c1O` is higher in fold change: 1.06 for the first, 1.38 for the second.

Going from `CCN1CCN(CC(=O)Nc2sc3c(c2C#N)CCC3)CC1` to `COCCN(C(=O)CCC(=O)Nc1nccs1)C(C(=O)NC(C)(C)C)c1ccc(Cl)cc1` (stereo unspecified), the fold change rises from 1.03 to 1.27.

Compared with `O=C(O)CCCCc1nc2ccccc2s1`, `CC(C)CC(=O)NC(=S)NCc1ccccc1` is lower in fold change: 1.24 for the first, 1.01 for the second.

Work on `COCCNc1nc(N)c([N+](=O)[O-])c(NCCO)n1` yielded a fold change of 0.91.

With `CCCCCCOc1ccc(OC(=O)c2cccnc2)cc1` the fold change was 5.55 (active).
In the case of `CCOc1cc(C(=O)N2CCc3cc(OC)c(OC)cc3C2)ccc1OC(F)F`, the fold change was 4.22 (active).
For `CCOc1cccc(/C=C/c2ccc3ccccc3n2)c1OC(C)=O`, the fold change was 4.82 (active).
With `COc1ccc(-c2noc(-c3cccc(OC)c3OC)n2)cc1OC` the fold change was 3.86 (active).
In the case of `COc1ccc(NC(C)=O)cc1NC(=O)CN1CCN(C2c3ccccc3-c3ccccc32)CC1`, the fold change was 3.62 (active).
With `Nc1ncc(-c2cc3ccccc3oc2=O)s1` the fold change was 3.48 (active).
For `O=C1/C(=C/c2cccs2)CCc2ccccc21`, the fold change was 5.83 (active).
In the case of `O=C1/C(=C/c2cccs2)CCC1C1CCCC1` (stereo unspecified), the fold change was 5.68 (active).
In the case of `O=c1[nH]c(CCl)nc2cc(-c3ccc(Cl)cc3)sc12`, the fold change was 4.29 (active).
For `Cc1cs/c(=N\N=C\c2ccc(O)cc2)n1Cc1ccco1`, the fold change was 4.11 (active).
With `Cc1ccnc(Nc2nc3ccccc3s2)n1` the fold change was 4.25 (active).
In the case of `O=C(Nc1ccc(Br)cn1)c1ccc([N+](=O)[O-])cc1Cl`, the fold change was 3.54 (active).
With `O=C(Nc1ccc(Br)cn1)c1ccc([N+](=O)[O-])o1` the fold change was 4.41 (active).
In the case of `CCCCCc1ccc(-c2ccc(C(=O)O)cc2)nc1`, the fold change was 6.88 (active).
For `CC(=O)Nc1ccc(NC(=O)CN2CCCC(C)C2)c(Cl)c1` (stereo unspecified), the fold change was 4.21 (active).
In the case of `O=c1c2c(nc3n1CCCCC3)sc1c(O)cccc12`, the fold change was 4.86 (active).
For `CC(C)CC(=O)N/C(N)=N/c1nc2ccccc2s1`, the fold change was 8.73 (active).
In the case of `CCC(=O)NC(=Nc1nc2ccccc2s1)NC(=O)CC`, the fold change was 6.73 (active).
In the case of `CC1CCCN(c2ccc(C(=O)NCCc3ccccc3)cn2)C1` (stereo unspecified), the fold change was 4.24 (active).
In the case of `CNc1nc(Nc2ccc(C)c(Cl)c2)nc(N)c1[N+](=O)[O-]`, the fold change was 5.21 (active).
